The values below come from PMC12864922, “TDP-43 directly inhibits mRNA accumulation in neurites through modulation of mRNA stability”.

Whole data set: some 9,900 sequences, median “r (bound/input frequency ratio)” near 0.7, cut for the highest 2% near 6.5. Many of the other results were omitted from the sample, so the highest values are more common in it than they were.

First the molecules themselves.
B1: ENSMUSG00000028439.291|Fam219a|94:98 (ssRNA)
RNA: GGGAGUUCUACAGUCCGACGAUCGCUUCGAUAUCCGCAUGCUAGUGUCUCUCCUUCAGGCGCCCCACAUGCCAGCAUUUCCACCCUCUGGAUUCUCCUCACAUGUCACUCUCCAGGUGCCGGGGCCUAGAGUGGGCCACACAGAAGGAGGAGUGGGGCUGUUGGCUUAGGAAGGGAAGCGCCUCUCUGUACACCACAACCAGGAGCUGCCCACUCCCCACACCUCCAGCCCAGCUUACCUCCCCCUAGUACAGAGAUCCUAAUUAGAUAAGAAAAUGCCAAGGGAGGCAAGCCAGAGAAAGCACUCUUGCGGUCGCACUAGUGUGGAAUUCUCGGGUGUCAAGG
B2: ENSMUSG00000090935.679|Synj2bp (ssRNA)
RNA: GGGAGUUCUACAGUCCGACGAUCGCUUCGAUAUCCGCAUGCUAUGAACCUUGAGAUUCACCACUGUCAGGAGCUCUCUCUCUCUGCUUAGAAUCAUCCAGACAGCGGGCUGGUCAGCCCACAUUAAAUAAGAACAUGUGGGACUAGAAUUCAGUCAACAAUGACAUGUUUCAUCAGGUGGUUAAAAUGUACAGAUUCUGUUGGAAAUGUUCCAUGGUAUUUCAAUAGCCAGAAUGAAGAACUGGGCUAAGUCCAGAGCUCUGCUCUCUGAGCAUCUGCCCCAGAUACAGAGGCAGAGUAUGAACUCUUGCGGUCGCACUAGUGUGGAAUUCUCGGGUGUCAAGG
B3: ENSMUSG00000043670.52|Diras1|235:240 (ssRNA)
RNA: GGGAGUUCUACAGUCCGACGAUCGCUUCGAUAUCCGCAUGCUACACCAGCCUACAGUAAGGUUGGGCUCCAUCCCUGCCUCUUCACACCUCCAUAGCUUCAUCCUUUGCAGACCUCUCCCUCUAUAUCUCUUUGCUCCCCCACCCCCAUUCUAUCUGCACCCCACAACCACACACUGGAGGUUUGAUCCCUGUGGAUCUGAAAACAGGGACCUGGCUAAGGAACUGCUCAUCCCAGUCAGGCCCAGAGAGGUUACCUUGCCUCUCCAUCUCUGUCCCACACACCCCAGCCAUGCCCACUGUCCCUCUUGCGGUCGCACUAGUGUGGAAUUCUCGGGUGUCAAGG
B4: ENSMUSG00000029028.191|Lrrc47 (ssRNA)
RNA: GGGAGUUCUACAGUCCGACGAUCGCUUCGAUAUCCGCAUGCUACCCAUCUCUGUGCAUCCUGACUGCGCACAUCCCAUCUCCGCAUGUGUACGCAUCUGUACCAGCACACAGCUGCCAUCCCUCGAGCCACAGUGCCUGGUCCUAAGGACCCAGCAGCUGCACAGAGGACUUGGUGGCCCCGUGCCUUGCCAUCUGGCUGAGAAGAGAACCAGACCCUCAGCCUUCCCCCUCGACACCUUCUCGUUGGUGACCUCUGACCUUAAAGGACCAUUUCUACCUUCUGUAAAAGAACACCUGUUUGGCUCUUGCGGUCGCACUAGUGUGGAAUUCUCGGGUGUCAAGG
B5: ENSMUSG00000061578.1057|Ksr2 (ssRNA)
RNA: GGGAGUUCUACAGUCCGACGAUCGCUUCGAUAUCCGCAUGCUAUGUGAAAGUCUGAUGACUCAAAUCAAAGUUUGGUUUUUCUUUUCUACUACUCUGAAGGAAAAUCUCAGCUUGGCUAUUUCUUCAUGUUUUAAAAAUGUCUUGACUUCUCUCAGCAACCAACUUCAGGUGCCAGGAUAUGAGAUGCUAAGGUUCAGGGGUGGUGGAGGUGAUUCUAUCCAGUGGCCAGCAAUACCCAAAAGCAGCCAACCAUGAAAAUAGAGGUUUGUAAUGUACAGAAGGCUGGGGGAGCUUUCAGGGGUCUCUUGCGGUCGCACUAGUGUGGAAUUCUCGGGUGUCAAGG
B6: ENSMUSG00000043670.174|Diras1 (ssRNA)
RNA: GGGAGUUCUACAGUCCGACGAUCGCUUCGAUAUCCGCAUGCUACAGCAAAGUCCCUGUGUGCGGUGAUAGGACUAGUGGCUGCUGCCCUAGGGCUCUGACAGAAUCUGAGCCUCUUUGCUGGUCAUGUGUACUCUGGAGACUGUCCCCCAUGUCUGCCCUGAGUUACGGAGCCCCUGUGGUAUCUGCGAGACUGUCCAGGAGACUUGAGUGGCUCCUGGGCCUGUGUCCCACCCAGAUGAGGGUGACUUAGAAUUCUGUGUUUAUGUGCCUGUGUGUGUGGAUGGGUGUGUGUCUGUCUUGGGCUCUUGCGGUCGCACUAGUGUGGAAUUCUCGGGUGUCAAGG
B7: ENSMUSG00000029636.81|Wasf3|153:157 (ssRNA)
RNA: GGGAGUUCUACAGUCCGACGAUCGCUUCGAUAUCCGCAUGCUAUGAUGUCUUCCAACCAGUGGGUGAUACGUUUUCCUGUUUCUUCCCUUUGCAAAUUGAAUUCCAGGUAGAUAUGGUUGUAGAGGGGAAAGUUUAACAAAUCAGAAUGAAAUGUUUGUCUGUUUGCACACUGGGCCUGGUGGCCUCCAAGGAAAACACAACGAUCGUUUGCUUUCUCUAUCUUGGCGCUUGCAACCGAGAGCGGCCAUUUUUAUGAGGGGAGCCCUGUGGGUACUCAUGUGGAAAGUGCCCACUGACUUUGGCUCUUGCGGUCGCACUAGUGUGGAAUUCUCGGGUGUCAAGG
B8: ENSMUSG00000029028.64|Lrrc47 (ssRNA)
RNA: GGGAGUUCUACAGUCCGACGAUCGCUUCGAUAUCCGCAUGCUAUGGGUAUGCUGUAGAUGUCUGUGUAGGUGUGGAUAUGCUGUAGGUAUCUGGGUGUGCUGUAGGUGUCUGUGUGGGUGUGGGUGUGCUGUGGGUGUCUGUGUGGGUGUGCUGUAGGUGUCUGUAGGUGUGGGUAUGCUGCAGGUGUGGGUGUGCUGUAGAUCUCUAUAGGUGUGGGUGUGCUGUAGGGGUCUGUGUGGGUAUAGGUGUGGGUGUGCUGUAGAUUCUGUGUAACUGGUUCUUUGCUGUUUCUCUGGGUGUUUCUCUUGCGGUCGCACUAGUGUGGAAUUCUCGGGUGUCAAGG
B9: ENSMUSG00000058297.508|Spock2 (ssRNA)
RNA: GGGAGUUCUACAGUCCGACGAUCGCUUCGAUAUCCGCAUGCUAUAGCCUGGGAGUUCUGGCAGGAGGCAAAGUUGGUGAGAGUCCUGGGACAUCUUACCCCCAGUGUUCCACAGGAGUCGUGACCACGUGUGAUGGGUGGGCACAGGUCUGCCUUGCUCCAGCCCCCUCCCUUGGUUUCUGUUGGUACCCAUUUGGCUUUUAUCUGCUUUCUGCUUCACCACUAAGUGCGUAGGUGGGGUCUUUUGAUAUCGGCUCCCCAAAGCCCAAGCCCACAGCCCUAGGAGAGAACCAGGGGCCCAUCUCUCUUGCGGUCGCACUAGUGUGGAAUUCUCGGGUGUCAAGG
B10: ENSMUSG00000031028.667|Tub|229:233 (ssRNA)
RNA: GGGAGUUCUACAGUCCGACGAUCGCUUCGAUAUCCGCAUGCUAAGGACAGGCAAAAUUUCUCUAGCUGAGAGCACACUUAGCCAGUUUUCACGCCUAGAACAUAUAUGUCGAUUUGCACAUGAUUGUCUUUUCCUAUUUUGGAGUGGUCAGACAUUUUAUUUUUGUUCAAAAUUAUCUGGAGUUUUAGACAAACUUGCAAAACUGUGCUUUUAUUAAGUGACUUUUUGAAUAAACUUUUUGGUAUUCUGAAGCAAAUGUAUUUAUUUAUUGCAUACUGCAAUGACAAACUUGGUAUUUUCCCACUCUUGCGGUCGCACUAGUGUGGAAUUCUCGGGUGUCAAGG
B11: ENSMUSG00000058297.445|Spock2|189:193 (ssRNA)
RNA: GGGAGUUCUACAGUCCGACGAUCGCUUCGAUAUCCGCAUGCUAUGGUGGGGCUGAAGGUUCCCAAGUAGCUUCUAGUUAAGCAAGCUUCGUGUUUCCUCAGGAGCAAGGUCACACAGGUCAGAUUAUUGUCGGUCCUGCGGGCCUCAUCCUUGAAUAAGCUGCCUGCCCAGUUCCUCCAUCCGUGUUCCUGCCUGCUCCCGUUCCCUUGUUGCGGGCAGGAGAGGUAGGGCACACAUGGAAAGAGUUCAACCAAAUUACGGCAGCACCACAUCUUGCCGAGCCCUGGAGCUGCCCUACUAAGACUCUUGCGGUCGCACUAGUGUGGAAUUCUCGGGUGUCAAGG
B12: ENSMUSG00000028439.22|Fam219a|136:142 (ssRNA)
RNA: GGGAGUUCUACAGUCCGACGAUCGCUUCGAUAUCCGCAUGCUACGCUGACCUGGGCCCGGUGGGAUGCAGCAGGAGAGACCCCUACCCUGCUGGUCCACUGGUCCCCAGCCCCGCGCCUCUUAGAGCCGCCAACCUCGUAACAGUCAUUGCUUCCUCCUAUGGUAGGACGUGUACCUCACACACAUCAAGGAGCCGGAGAAACCAAAACCGGGUCUGUCUCCAGCCCCGGGGCUGAGGAGGGGUGGGCACUGUUUGUUCGGUUACUUGGGGGGAACCACACCCAAGCACCCUGCCACCUCUCCCUCUUGCGGUCGCACUAGUGUGGAAUUCUCGGGUGUCAAGG
B13: ENSMUSG00000061578.153|Ksr2|12:16;34:49;85:89 (ssRNA)
RNA: GGGAGUUCUACAGUCCGACGAUCGCUUCGAUAUCCGCAUGCUAGACGGUCCUGGCAUACCAUGAUGGGUUACAUGGCACACACACACACACAAACUGUUUACAAUGGUCUCCCUGCCUCUCACGGGCACACAUCCAGGAGAAUGCACAUAGAGAGGUUCUGUGGUCUCUGCUGUCGCCUGGUGCUGAAUCCUGAGUGGUUUCCCCACUGAGGACCCUGUGACCCUGUGACCCUUGGCCCCUCCCUUAUUGUGCACACUCAGCACCCCAUCUUCCAAGCCUUUCUUCAUCCCCCACCUUCUUUUCUCUUGCGGUCGCACUAGUGUGGAAUUCUCGGGUGUCAAGG

Chain of TDP-43 (Q13148 whole entry): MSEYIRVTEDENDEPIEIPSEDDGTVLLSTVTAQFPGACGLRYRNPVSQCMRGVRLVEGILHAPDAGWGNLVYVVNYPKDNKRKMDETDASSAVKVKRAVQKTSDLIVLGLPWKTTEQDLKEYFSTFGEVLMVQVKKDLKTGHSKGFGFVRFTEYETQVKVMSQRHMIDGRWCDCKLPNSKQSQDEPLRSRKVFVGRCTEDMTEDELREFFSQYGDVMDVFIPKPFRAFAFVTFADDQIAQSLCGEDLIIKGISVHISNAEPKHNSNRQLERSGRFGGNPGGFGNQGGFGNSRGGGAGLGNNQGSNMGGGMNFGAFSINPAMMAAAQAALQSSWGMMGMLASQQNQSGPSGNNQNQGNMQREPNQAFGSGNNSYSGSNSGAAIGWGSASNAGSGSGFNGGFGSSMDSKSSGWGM

In this test the target is TDP-43 (Homo sapiens, UniProt Q13148 1-414). Kind of test: RNA Bind-n-Seq with designed 260-mer pool; 25 mM Tris-HCl, 150 mM KCl, 3 mM MgCl2, BSA (printed 500 mg/mL), 20 units/mL SUPERase IN; pH not stated; 500 nM RNA pool, 1 h, 4 C; TDP-43 5, 50, 500 nM; high values mean tight binding. The conditions noted are these: protein: recombinant; tags: SBP (GST cleaved off with PreScission; pGEX-GST-SBP). An outline of the steps:
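Binding (R) is the ratio of each oligo's mapped-read-normalized abundance in the bound fraction to its abundance in the input. To obtain it, SBP-tagged recombinant TDP-43 (5, 50 or 500 nM) on streptavidin beads was incubated with 500 nM of an in vitro-transcribed 260-nt 3′ UTR oligo pool for 1 h at 4 °C in 25 mM Tris-HCl, 150 mM KCl, 3 mM MgCl2, BSA and SUPERase IN. The RNA retained after washing was released with biotin, then reverse transcribed, amplified by PCR and sequenced.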
As for B1, the binding signal was 0.63 R (bound/input frequency ratio).
For B2 the value was 0.733 R (bound/input frequency ratio).
For B3 the value was 2.23 R (bound/input frequency ratio).
Regarding B4, the binding signal was 0.696 R (bound/input frequency ratio).
As for B5, the binding signal was 0.83 R (bound/input frequency ratio).
As for B6, the binding signal was 5.89 R (bound/input frequency ratio).
For B7, the binding signal is 5.11 R (bound/input frequency ratio).
For B8 the value was 5.28 R (bound/input frequency ratio); for B9, 0.768 R (bound/input frequency ratio); for B10, 0.0728 R (bound/input frequency ratio).
For B11 the value was 0.0933 R (bound/input frequency ratio); for B12, 0.559 R (bound/input frequency ratio).
For B13 the value was 1.47 R (bound/input frequency ratio).
